Experimental data: PubChem BioAssay (NCATS)
Results filed as inconclusive are left out. Calls of active or inactive are those of the source. Unless noted, the call rests on the fitted dose curve.

Test system: not listed separately
Test: qHTS for Inhibitors of the Functional Ribonucleoprotein Complex (vRNP) of Lymphocytic Choriomeningitis Arenaviruses (LCMV): Viability assay - alamar blue signal for LCMV Primary Screen (AID 1347085; calls by dose curve; tested in HEK293 reporter line; further: nearly all actives have a fitted effect of over 80% in size)
Conditions: alamar blue viability counter-screen, LCMV vRNP screen cells; series mostly up to 57.5 µM; activity change, negative = lower viability: at the top concentration
On the % scale 0 is the no-effect control and ±100 the full control effect.

SMILES	activity change, negative = lower viability	Potency
CC[N+](C)(CC)CCOC(=O)C1c2ccccc2Oc2ccccc21	9.75% (inactive)	
O=c1[nH]cnc2[nH]ncc12		inactive
CC(C)OP(=O)(CP(=O)(OC(C)C)OC(C)C)OC(C)C	-3.06% (inactive)	
Nc1ccn([C@@H]2CS[C@H](CO)O2)c(=O)n1	-24.8% [at 115 µM] (inactive)	
CC(=O)Nc1ncc([N+](=O)[O-])s1	-1.32% (inactive)	
CCCNC(C)C(=O)Nc1c(C)csc1C(=O)OC (stereo unspecified)	0.841% (inactive)	
CC(C)Cn1cnc2c(N)nc3ccccc3c21		inactive
Cc1nc2ccccn2c(=O)c1CCN1CCC(C(=O)c2ccc(F)cc2)CC1		inactive
O=C(N[C@H](CO)[C@H](O)c1ccc([N+](=O)[O-])cc1)C(Cl)Cl		inactive
CCN(CC)CCOC(=O)c1ccc(N)cc1		inactive
O=C(O)Cc1cccc(-c2cc(CCCCCCc3ccc(O[C@H]4O[C@H](CO)[C@@H](O)[C@H](O)[C@@H]4O)c(-c4cccc(CC(=O)O)c4)c3)ccc2O[C@H]2O[C@H](CO)[C@@H](O)[C@H](O)[C@@H]2O)c1	2.8% [at 0.757 µM] (inactive)	
O=c1cc(O)c(Cl)c[nH]1		inactive
CCOC(=O)c1ccc(O)c(O)c1	-0.982% (inactive)	
COc1cc(C(=O)N2CCCCCCC2)cc(OC)c1OC	13.6% (inactive)	
CC(O)C(=O)O (stereo unspecified)	3.25% (inactive)	
Nc1ccc(S(=O)(=O)NCc2ccccc2)cc1	0.0915% (inactive)	
COc1ccc2[nH]cc(CCNC(C)=O)c2c1		inactive
CC1CCN(CCCC(=O)c2ccc(F)cc2)CC1	-7.06% (inactive)	
Cc1cc(=O)[nH]c(=S)[nH]1	7.23% (inactive)	

SMILES	activity change, negative = lower viability	Potency
COC(=O)[C@@H]1[C@H]2C[C@H]3c4[nH]c5ccccc5c4CCN3C[C@@H]2CC[C@@H]1O		inactive
Cc1c(I)c(=O)n(-c2ccccc2)n1C	-4.35% (inactive)	
CC(CSC(=O)c1ccccc1)C(=O)N1C[C@@H](Sc2ccccc2)C[C@H]1C(=O)O (stereo partly specified)	0.475% [at 24.7 µM] (inactive)	
CC(=O)OCC(COC(C)=O)OC(C)=O	3.09% (inactive)	
Nc1ccc(S(=O)(=O)Nc2ccnn2-c2ccccc2)cc1		inactive
COC(=O)C1=C(C)NC(C)=C(C(=O)OCCc2ccc(N3CCN(C(c4ccccc4)c4ccccc4)CC3)cc2)C1c1cccc([N+](=O)[O-])c1 (stereo unspecified)	-2.26% (inactive)	
CCN(CC)CCNC(=O)COc1ccc(OC)cc1	7.78% (inactive)	
CC1(C)O[C@@H]2C[C@H]3[C@@H]4CCC5=CC(=O)C=C[C@]5(C)[C@@H]4[C@@H](O)C[C@]3(C)[C@]2(C(=O)CO)O1	9.49% (inactive)	
O=C(O)C(S)C(S)C(=O)O (stereo unspecified)	1.43% (inactive)	
O=C(O)COc1nn(Cc2ccccc2)c2ccccc12	4.35% (inactive)	
CCc1cc(C(N)=S)ccn1		inactive
CCn1cc(C(=O)O)c(=O)c2cc(F)c(N3CCNC(C)C3)c(F)c21 (stereo unspecified)		inactive
OCCN1CCN(CC/C=C2/c3ccccc3Sc3ccc(C(F)(F)F)cc32)CC1	-3.52% (inactive)	
CCOC(=O)[C@H](CCc1ccccc1)N[C@@H](C)C(=O)N1CCC[C@H]1C(=O)O	-0.326% (inactive)	
CC(N=C(NC#N)Nc1ccncc1)C(C)(C)C (stereo unspecified)		inactive
O=C(O)CNC(=O)c1ccccc1		inactive
CC(C)(C)C(=O)Oc1ccc(S(=O)(=O)Nc2ccccc2C(=O)NCC(=O)O)cc1		inactive
CC=CC1=C(C(=O)O)N2C(=O)[C@H](NC(=O)[C@H](N)c3ccc(O)cc3)[C@@H]2SC1	3.32% (inactive)	
CNC(=O)c1c(I)c(NC(C)=O)c(I)c(C(=O)O)c1I	-7.42% (inactive)	

Biological target: Nucleoprotein (Lymphocytic choriomeningitis virus (strain Armstrong)) (UniProt P09992)
Test: qHTS for Inhibitors of the Functional Ribonucleoprotein Complex (vRNP) of Lymphocytic Choriomeningitis Arenaviruses (LCMV): LCMV Primary Screen - GLuc reporter signal (AID 1347086); further: nearly all actives have a fitted effect of over 70% in size
Conditions: LCMV minigenome vRNP cell assay, Gaussia luciferase reporter; series mostly up to 57.5 µM; activity change, negative = inhibition: at the top concentration

Nucleoprotein (Lymphocytic choriomeningitis virus (strain Armstrong)), sequence (P09992 whole entry, looked up): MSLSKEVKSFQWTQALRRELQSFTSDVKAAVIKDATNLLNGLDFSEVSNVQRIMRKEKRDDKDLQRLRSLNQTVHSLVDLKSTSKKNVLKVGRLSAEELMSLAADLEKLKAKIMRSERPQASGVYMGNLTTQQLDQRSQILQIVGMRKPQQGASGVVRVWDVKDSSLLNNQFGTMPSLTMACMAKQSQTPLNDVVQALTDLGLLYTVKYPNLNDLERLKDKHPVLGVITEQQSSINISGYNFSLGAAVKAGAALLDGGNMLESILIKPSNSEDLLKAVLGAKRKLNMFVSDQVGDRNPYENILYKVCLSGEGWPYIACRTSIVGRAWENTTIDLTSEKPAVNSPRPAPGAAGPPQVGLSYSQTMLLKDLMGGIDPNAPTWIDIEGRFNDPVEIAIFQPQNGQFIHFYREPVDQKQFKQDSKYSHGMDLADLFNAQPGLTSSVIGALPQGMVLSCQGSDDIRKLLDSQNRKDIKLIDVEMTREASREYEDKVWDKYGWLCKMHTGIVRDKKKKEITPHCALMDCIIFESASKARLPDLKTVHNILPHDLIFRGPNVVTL

SMILES	activity change, negative = inhibition	Potency
CC[N+](C)(CC)CCOC(=O)C1c2ccccc2Oc2ccccc21	6.49% (inactive)	
O=c1[nH]cnc2[nH]ncc12		inactive
CC(C)OP(=O)(CP(=O)(OC(C)C)OC(C)C)OC(C)C	-7.33% (inactive)	
Nc1ccn([C@@H]2CS[C@H](CO)O2)c(=O)n1	-16% [at 115 µM] (inactive)	
CC(=O)Nc1ncc([N+](=O)[O-])s1	3.55% (inactive)	
CCCNC(C)C(=O)Nc1c(C)csc1C(=O)OC (stereo unspecified)	6.97% (inactive)	
CC(C)Cn1cnc2c(N)nc3ccccc3c21		inactive
Cc1nc2ccccn2c(=O)c1CCN1CCC(C(=O)c2ccc(F)cc2)CC1		inactive
O=C(N[C@H](CO)[C@H](O)c1ccc([N+](=O)[O-])cc1)C(Cl)Cl		inactive
CCN(CC)CCOC(=O)c1ccc(N)cc1		inactive
O=C(O)Cc1cccc(-c2cc(CCCCCCc3ccc(O[C@H]4O[C@H](CO)[C@@H](O)[C@H](O)[C@@H]4O)c(-c4cccc(CC(=O)O)c4)c3)ccc2O[C@H]2O[C@H](CO)[C@@H](O)[C@H](O)[C@@H]2O)c1	2.06% [at 0.757 µM] (inactive)	
O=c1cc(O)c(Cl)c[nH]1		inactive
CCOC(=O)c1ccc(O)c(O)c1	0.697% (inactive)	
COc1cc(C(=O)N2CCCCCCC2)cc(OC)c1OC	17.6% (inactive)	
CC(O)C(=O)O (stereo unspecified)	-5.46% (inactive)	
Nc1ccc(S(=O)(=O)NCc2ccccc2)cc1	23.5% (inactive)	
COc1ccc2[nH]cc(CCNC(C)=O)c2c1		inactive
CC1CCN(CCCC(=O)c2ccc(F)cc2)CC1	-16.8% (inactive)	
Cc1cc(=O)[nH]c(=S)[nH]1	4.16% (inactive)	

SMILES	activity change, negative = inhibition	Potency
COC(=O)[C@@H]1[C@H]2C[C@H]3c4[nH]c5ccccc5c4CCN3C[C@@H]2CC[C@@H]1O		inactive
Cc1c(I)c(=O)n(-c2ccccc2)n1C	-1.12% (inactive)	
CC(CSC(=O)c1ccccc1)C(=O)N1C[C@@H](Sc2ccccc2)C[C@H]1C(=O)O (stereo partly specified)	10.6% [at 24.7 µM] (inactive)	
CC(=O)OCC(COC(C)=O)OC(C)=O	-4.3% (inactive)	
Nc1ccc(S(=O)(=O)Nc2ccnn2-c2ccccc2)cc1		inactive
COC(=O)C1=C(C)NC(C)=C(C(=O)OCCc2ccc(N3CCN(C(c4ccccc4)c4ccccc4)CC3)cc2)C1c1cccc([N+](=O)[O-])c1 (stereo unspecified)	9.83% (inactive)	
CCN(CC)CCNC(=O)COc1ccc(OC)cc1	12% (inactive)	
CC1(C)O[C@@H]2C[C@H]3[C@@H]4CCC5=CC(=O)C=C[C@]5(C)[C@@H]4[C@@H](O)C[C@]3(C)[C@]2(C(=O)CO)O1	21.9% (inactive)	
O=C(O)C(S)C(S)C(=O)O (stereo unspecified)	4.75% (inactive)	
O=C(O)COc1nn(Cc2ccccc2)c2ccccc12	26.6% (inactive)	
CCc1cc(C(N)=S)ccn1		inactive
CCn1cc(C(=O)O)c(=O)c2cc(F)c(N3CCNC(C)C3)c(F)c21 (stereo unspecified)		inactive
OCCN1CCN(CC/C=C2/c3ccccc3Sc3ccc(C(F)(F)F)cc32)CC1	-0.0816% (inactive)	
CCOC(=O)[C@H](CCc1ccccc1)N[C@@H](C)C(=O)N1CCC[C@H]1C(=O)O	-2% (inactive)	
CC(N=C(NC#N)Nc1ccncc1)C(C)(C)C (stereo unspecified)		inactive
O=C(O)CNC(=O)c1ccccc1		inactive
CC(C)(C)C(=O)Oc1ccc(S(=O)(=O)Nc2ccccc2C(=O)NCC(=O)O)cc1		inactive
CC=CC1=C(C(=O)O)N2C(=O)[C@H](NC(=O)[C@H](N)c3ccc(O)cc3)[C@@H]2SC1	14.3% (inactive)	
CNC(=O)c1c(I)c(NC(C)=O)c(I)c(C(=O)O)c1I	-3.54% (inactive)	
